Only a selection was taken, and hits are over-represented in it overall.
Cycloheximide cs: Cycloheximide Counterscreen for Small Molecule Inhibitors of Shiga Toxin. cell reporter, cycloheximide protein synthesis inhibition counterscreen. AID 2314, 2010. 300,000 tested, 12% active. max response, %; in the data active = max response mostly above about 13%, no sharp cut-off; inactive = mostly below about 14%; also: read at 38.3 µM for the half of the compounds with a filed dose; 0% is about no effect
AmpC no deterg: qHTS Inhibitors of AmpC Beta-Lactamase (assay without detergent). Potency, µM (series often up to 57.1 µM), for the others: at the top dose activity change, negative = inhibition, most hits filed as inhibitors. AmpC nitrocefin hydrolysis, absorbance 480 nm, 0.0001% Triton. 330,000 tested, 0.52% active;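 also: potency is read from the fitted curve at half-maximal effect; plate controls were no compound for no effect and no enzyme for full effect; nearly all actives have a fitted effect of over 20% in size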
Target sequence (P00811 whole entry, looked up): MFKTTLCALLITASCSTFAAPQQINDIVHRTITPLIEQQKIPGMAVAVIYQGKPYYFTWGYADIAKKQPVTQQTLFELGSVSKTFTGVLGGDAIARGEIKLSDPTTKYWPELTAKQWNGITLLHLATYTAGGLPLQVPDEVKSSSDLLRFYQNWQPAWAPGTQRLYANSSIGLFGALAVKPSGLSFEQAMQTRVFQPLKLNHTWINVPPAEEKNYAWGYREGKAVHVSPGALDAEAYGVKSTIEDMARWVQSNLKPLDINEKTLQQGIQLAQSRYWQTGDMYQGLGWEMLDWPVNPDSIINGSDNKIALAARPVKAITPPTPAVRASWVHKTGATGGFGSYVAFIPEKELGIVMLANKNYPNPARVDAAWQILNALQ
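AmpC (5.3 nM in the dispensed reagent) in 20 mM phosphate pH 7.0 with 0.01% (detergent screen) or 0.0001% Triton X-100 was preincubated with compounds for 15 min at room temperature. Nitrocefin was then added from an 800 uM solution, and hydrolysis was followed at 480 nm.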
NS1 function inh: qHTS Assay for Inhibitors of Influenza NS1 Protein Function; 270,000 tested, 0.4% active; AID 2326, 2010; Potency, µM (top dose mostly 46.1 µM), inactives show top-dose activity, positive = more growth; calls by dose curve; also: potency is read from the fitted curve at half-maximal effect; actives are rising curves; nearly all actives have a fitted effect of over 50% in size
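In this qHTS, NS1 from influenza A is expressed in budding yeast, where it slows growth. Cells are switched from glucose to 2% galactose medium (pH 6.0, -URA), treated with compound, and growth recovery is read at OD600.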
Shiga inhibitor: A qHTS for Small Molecule Inhibitors of Shiga Toxin; Vero cells, Shiga toxin protein synthesis inhibition reporter; inhibition, % at 38.7 µM; 290,000 tested, 9.2% active; AID 2315, 2010; in the data active = inhibition mostly above about 28%, no sharp cut-off; inactive = mostly below about 43%; also: 0% is about no effect
AmpC detergent: qHTS Inhibitors of AmpC Beta-Lactamase (assay with detergent); P00811; AmpC hydrolysis of nitrocefin, absorbance 480 nm, 0.01% Triton; Potency, µM (titrated, usually from 114 µM), inactives show top-dose activity change, negative = inhibition, most hits filed as inhibitors; 370,000 tested, 0.041% active; AID 485294, 2010;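 also: potency is read from the fitted curve at half-maximal effect; 0% = no-compound wells and -100% = no-enzyme wells; nearly all actives have a fitted effect of over 25% in size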
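AmpC (5.3 nM in the dispensed reagent) in 20 mM phosphate pH 7.0 with 0.01% (detergent screen) or 0.0001% Triton X-100 was preincubated with compounds for 15 min at room temperature. Nitrocefin was then added from an 800 uM solution, and hydrolysis was followed at 480 nm.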
* = called active by the depositor; u = inconclusive; x = no result shown; [ ] = remark or other dose. Unless noted, calls follow the shape of the dose curve; as a rule, active = well fitted curve in the direction sought with a large enough effect; inconclusive = small, poorly fitted or top-dose-only effect, or another doubt; inactive = no such curve, though single readings can be large; an effect the other way counts as inactive or inconclusive.

SMILES	Cycloheximide cs	AmpC no deterg	NS1 function inh	Shiga inhibitor	AmpC detergent
COc1ccc(CNc2ccc(-c3ccc(OC)cc3)nn2)cc1	19*	-12%	-14%	40*	-14%
Oc1ccc2ccccc2c1N=Nc1ccc(F)cc1	-1	-21%	u	-4	-13%
CC(=O)c1ccc(NC(=O)Nc2ccc(Cl)cc2)cc1	34*	-38%	-44%	105*	-3%
COc1cccc(NC(=O)CN(c2cccc(OC)c2)S(C)(=O)=O)c1	-1	-21%	1%	-9	0%
O=C(Nc1ccc(NC(=O)C23CC4CC(CC(C4)C2)C3)cn1)c1ccco1	48*	-10%	-10%	69*	-15%
O=S(=O)(c1cccs1)N1CCN(c2ccc(O)cc2)CC1	15*	-25%	1%	1	-1%
CC1CCc2c(C(=O)Nc3nccs3)csc2C1 (stereo not drawn)	37*	-42%	-156%	69*	3%
CCOc1ccc(-n2c(SCC(=O)N3CCCCCC3)nc3c([nH]c4ccccc43)c2=O)cc1	x	x	x	x	5%
CC(C)n1cnc2c(NCc3ccccc3)cc(Cc3ccc(F)cc3)cc21	x	-9%	x	x	11%
CN(C)c1ccc(N=Nc2cccc(F)c2)cc1	41*	-6%	-3%	96*	-2%
COc1cccc(C(=O)Nc2cccc(C(=O)OCc3cc(=O)n4c(C)csc4n3)c2)c1	x	x	x	x	4%
CNC(=O)c1cc(C(=O)c2ccc(F)cc2C(F)(F)F)c[nH]1	-5	1%	-1%	-12	-5%
COCCN1C(=O)/C(=C/c2ccc(N3CCCC3)cc2)SC1=S	-2	-2%	2%	32	3%
CCOC(=O)c1cnc(Nc2ccccc2)nc1C(F)(F)F	36*	-3%	-7%	92*	1%
O=C(Cc1ccccc1)Nc1cc2c(cc1Cl)OCCCO2	59*	-11%	-20%	75*	0%
Oc1ccccc1-c1cc(-c2cccc(F)c2)n[nH]1	37*	-44%	-160%	122*	u
Cc1ccc(Nc2nnc(SCC(=O)Nc3cccc(S(=O)(=O)NC4=NCCCCC4)c3)s2)cc1	15*	u	u	18	-20%
COc1ccccc1N1CCN(/N=C\c2ccc(C)o2)CC1	45	28%	-2%	100*	-15%
O=C(N/N=C/c1ccc[nH]1)c1cccnc1	-1	-12%	11%	-5	-13%
CSc1nc(N)nc2c1ncn2CC(=O)N[C@H](C)c1cccc2ccccc12	x	-46%	x	x	x
Fc1ccc(Cc2nnc(-c3cccs3)o2)cc1	33*	-22%	-38%	43*	u
C[N@+]1(CCC(=O)c2ccccc2)CC[C@H]2CC[C@H](C2)C1	x	x	0%	x	x
CCOc1ccccc1Nc1ncnc2c1cnn2-c1ccccc1	9	-6%	-55%	-3	u
O=C(Nc1ccc([N+](=O)[O-])cc1)N1CCCCCC1	41*	-29%	5%	50*	-4%
CNc1nc(Cl)nc(Nc2ccccc2)n1	40*	-23%	x	45*	-1%
SMILES	Cycloheximide cs	AmpC no deterg	NS1 function inh	Shiga inhibitor	AmpC detergent
O=C(NCCc1ccccc1)c1ccco1	49*	-11%	-3%	86*	-4%
Cn1c(C(=O)NC2CCCCC2)cc2c(=O)n3ccccc3nc21	23*	22%	-9%	21	1%
O=C(O)c1ccccc1NC(=S)NC(=O)c1cccc2ccccc12	-3	-30%	3%	10	u
CN(C)c1oc(-c2ccc(OCc3ccccc3)cc2)nc1C#N	31*	4%	-15%	49*	u
O=C(COCc1cc(-c2ccco2)on1)Nc1cccc(O)c1	x	x	x	x	-8%
Cc1nnc(SCc2ccc(Cl)c(Cl)c2)s1	14*	-1%	-8%	22	12%
CC(=O)c1ccc(NC(=O)CSc2nc(=O)n(Cc3ccncc3)c3c2CCC3)cc1	x	x	x	x	2%
O=C(c1ccccc1)c1ccc2nc(-c3ccc(NC(=O)c4ccccc4F)cc3)[nH]c2c1	12	-27%	23%	34*	u
Cc1nc(CSc2nnc(C)s2)cs1	0	-37%	0%	-14	-13%
COc1ccc(N(CC(=O)NCc2ccccc2OC)S(=O)(=O)c2ccccc2[N+](=O)[O-])c(OC)c1	1	8%	13%	-6	0%
Cc1ccc([N+](=O)[O-])cc1NC(=O)c1ccoc1C	35*	-19%	-17%	48*	-8%
CC1(C)CC(=O)c2sc(NC(=O)c3ccco3)nc2C1	33*	-20%	-157%	29	-7%
Cc1ccc(/C=N\NC(=O)c2ccc3c(c2)OCO3)o1	37*	-21%	-17%	53	-1%
Cc1[nH]c2ccccc2c1C(=O)CSc1ccc(Cl)cc1	11	-3%[2.29 µM]	6%	58	-7%
Cc1nnc(N2CCN(c3ccccc3)CC2)c2c1nnn2Cc1ccc(F)cc1	x	x	x	x	19%
Cc1ccc(C2C(C(=O)c3cccs3)=C(O)C(=O)N2c2nnc(C)s2)cc1 (stereo not drawn)	8	-23%	x	4	2%
Cc1c(/C(O)=C2\C(=O)C(=O)N(CCN(C)C)C2c2cccnc2)cnn1-c1ccccc1 (stereo not drawn)	15*	293%	4%	13	-4%
CCc1ccc(-c2cn3c(n2)sc2cc(C(=O)NCCC4=CCCCC4)ccc23)cc1	x	x	x	x	20%
CC1(C)CC(=O)C2=C(C1)N(Cc1cccnc1)C(=O)C2(NC(=O)c1ccc(F)cc1)C(F)(F)F (stereo not drawn)	37	1%	u	-17	u
O=C(Cc1ccccc1[N+](=O)[O-])OCC(=O)c1c[nH]c2ccccc12	x	10µM*	x	x	-20%
COc1ncnc2c1oc1ccccc12	48*	-22%	-3%	112*	2%
COC(=O)c1ccc(C(=O)OC)c(NC(=O)c2cnn3c(C(F)F)cc(-c4ccc(C)cc4)nc23)c1	x	x	x	x	26%
Clc1cccc(Cl)c1Cn1cnc(=NCc2ccco2)c2[nH]cnc21	22*	-19%	-8%	38	-25%
CCCCCCc1ccc(N2C[C@H](CCCCC)[C@@H](CC(=O)NCc3ccccc3)C2=O)cc1	1	-8%	4%	-1	u
O=C(O)c1cccc(N/N=C/C2=C(Cl)c3cc(Cl)ccc3SC2)c1	65*	-23%	x	129*	1%
CCOC(=O)C1CCCN(c2ncnc3c2cnn3-c2ccc(C)c(Cl)c2)C1 (stereo not drawn)	x	x	x	x	-2%
COc1ccc(/C=C2/SC(=O)N(CCNC(=O)C3CCCN3C(=O)c3cccs3)C2=O)cc1 (stereo not drawn)	32*	98%	-2%	63*	3%
O=C(Nc1cc(Cl)cc(Cl)c1)c1ccc(F)c(S(=O)(=O)N2CCCCCC2)c1	x	x	x	x	9%
CCOC(=O)Cc1csc(N/N=C/c2ccc(C(F)(F)F)cc2)n1	22*	73%	12%	25	u

Screens from PubChem.
